In PubChem BioAssay (Tox21):
Inconclusive results are not listed. Where a call stands in place of a potency, no number is given. Calls of active or inactive are those of the source. Calls follow the shape of the full dose curve.

Biological target: 5-hydroxytryptamine receptor 2A (Homo sapiens) (UniProt P28223)
Experiment: 5-hydroxytryptamine receptor 2A (HTR2A) small molecule agonists, cell-based qHTS assay (AID 1963587); also: nearly all actives have a fitted effect of over 30% in size
Settings: HTR2A-CHO cells, calcium flux fluorescence, agonist mode; series mostly up to 76.8 µM
Source text: National Center for Advancing Translational Sciences [NCATS]
Division of Preclinical Innovation [DPI]
U.S. Environmental Protection Agency [EPA]
National Institutes of Environmental Health Sciences [NIEHS]
National Toxicology Program [NTP]
U.S. Food and Drug Administration [FDA]
The HTR2A receptor is a subtype of the 5-HT2 receptor that belongs to the serotonin receptor family and is a G protein-coupled receptor (GPCR). The HTR2A-CHO cell line stably expressing human 5-hydroxytryptamine receptor 2A (HTR2A) can be used for screening agonists of interactions between 5-HT2 and its ligands. The HTR2A-CHO calcium flux assay is a homogeneous fluorescence-based assay for detecting the intracellular calcium level using FDSS kinetic plate reader system.
HTR2A-CHO cells were dispensed at 2000 cells/3uL/well in 1536-well black-clear bottom plates using a Multidrop Dispenser. After the assay plates were incubated at a 37 C/5% CO2 incubator for 18 h, 3 uL of Dye Loading Buffer was transferred to the assay plate by a Flying Reagent Dispenser. The assay plates were incubated at 37 C for 1h. For agonist mode, 23 nL of compounds dissolved in DMSO, positive controls or DMSO only was transferred to the assay plate by a pin tool. The fluorescence intensity in the plates was measured using FDSS 7000EX kinetic plate reader for 2 min at 1 sec intervals.
Potency is read from the fitted curve at half-maximal effect.

Sequence of 5-hydroxytryptamine receptor 2A (Homo sapiens) (P28223 whole entry, looked up): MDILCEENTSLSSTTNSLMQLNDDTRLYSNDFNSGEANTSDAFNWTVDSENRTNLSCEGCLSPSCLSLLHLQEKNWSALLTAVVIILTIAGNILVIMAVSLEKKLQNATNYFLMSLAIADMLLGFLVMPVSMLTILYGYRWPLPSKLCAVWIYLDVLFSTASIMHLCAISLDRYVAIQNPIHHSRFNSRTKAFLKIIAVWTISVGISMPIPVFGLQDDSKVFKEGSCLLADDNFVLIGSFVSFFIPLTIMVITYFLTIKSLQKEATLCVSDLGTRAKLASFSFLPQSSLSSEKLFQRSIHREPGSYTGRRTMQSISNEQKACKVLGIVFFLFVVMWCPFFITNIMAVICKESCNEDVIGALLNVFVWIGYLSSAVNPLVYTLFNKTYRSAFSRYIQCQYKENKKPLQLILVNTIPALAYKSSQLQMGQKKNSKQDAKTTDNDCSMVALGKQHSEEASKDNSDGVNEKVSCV

Compound | Potency
COc1ccc(C(=O)c2ccc(C)cc2)c(O)c1 | inactive
CCOB(OCC)OCC | inactive
CN1[C@@H]2CC(OC(=O)[C@H](CO)c3ccccc3)C[C@H]1[C@@H]1O[C@@H]12 (stereo not given in full) | inactive
CC(C)OC(=O)OCOP(=O)(CO[C@H](C)Cn1cnc2c(N)ncnc21)OCOC(=O)OC(C)C | inactive
Nc1ccc(-c2ccc(F)cc2)cc1 | inactive
CCCc1ccc(OC)cc1 | inactive
C[C@@H](N)C(=O)O | inactive
c1cc(N(CC2CO2)CC2CO2)ccc1OCC1CO1 (stereo not given) | inactive
CC(C)(C)c1cc(/C=C2\SC(=N)NC2=O)cc(C(C)(C)C)c1O | inactive
OCCOc1cccc(OCCO)c1 | inactive
CC(C)c1ccccc1N | inactive
CCOC(=O)[C@@H](C)Oc1ccc(Oc2nc3ccc(Cl)cc3o2)cc1 | inactive
CC(=O)OCC1=C(C(=O)O)N2C(=O)[C@@H](NC(=O)CSc3ccncc3)[C@H]2SC1 | inactive
Nc1c(I)cc(I)c(C(=O)N(CCC(=O)O)c2ccccc2)c1I | inactive
N=C(N)N | inactive
CC(C)COC(=O)/C=C/c1ccccc1 | inactive
Oc1ccc2ccccc2c1 | inactive
O=C(O)C(=O)Cc1ccccc1 | inactive
CC(CN)CC(C)(C)CCN (stereo not given) | inactive
Cc1cc(=O)oc2cc(N(C)C)ccc12 | inactive

Compound | Potency
CCCCCCCC/C=C\CCCCCCCC(=O)OCCO | inactive
Cc1cc(NC(=O)C(=O)O)cc(C)c1Oc1ccc(O)c2c1CCC2 | inactive
CCCOc1sc(C(=O)N2CCC(c3cc(CN)ccc3F)CC2)c(C)c1Br | 50.4 µM (active)
CC(C(O)c1ccccc1)N(C)CCOC(c1ccccc1)c1ccccc1 (stereo not given) | 23.9 µM (active)
CCOc1ccc(N=Nc2ccc(/C=C/c3ccc(N=Nc4ccc(OCC)cc4)cc3S(=O)(=O)O)c(S(=O)(=O)O)c2)cc1 | inactive
Cc1c(-c2ccc(O)cc2)n(Cc2ccc(OCCN3CCCCCC3)cc2)c2ccc(O)cc12 | inactive
COC(=O)[C@]1(C)CCC[C@@]2(C)[C@H]1CC=C1C=C(C(C)C)CC[C@@H]12 | inactive
O=C(O)[C@H](O)c1ccccc1 | inactive
CCC[Si](OC)(OC)OC | inactive
CCCCCCCCCCC1CO1 (stereo not given) | inactive
O=S(c1cc(Cl)cc(Cl)c1O)c1cc(Cl)cc(Cl)c1O | inactive
CC(=O)Oc1cccc(C)c1 | inactive
CN(C)CC[C@@H](c1ccc(Br)cc1)c1ccccn1 | inactive
CC(O)C#CC(C)O (stereo not given) | inactive
CCN(Cc1ccccc1)c1ccccc1 | inactive
SCCOCCOCCS | inactive
OCCN1CCOCC1 | inactive
O=[N+]([O-])c1ccc(Nc2ccc(Nc3ccccc3)c(S(=O)(=O)O)c2)c([N+](=O)[O-])c1 | inactive
Cc1cccc(Br)c1 | inactive
O=C(NCC(O)CO)c1c(I)c(C(=O)NCC(O)CO)c(I)c(N(CCO)C(=O)CO)c1I (stereo not given) | inactive
